Source: PubChem
The list is not random: actives were taken first. Their share in the collection is about 4.5%.
697 NFkB inh = lowers PMA/ionomycin-induced NF-kB signal in 697 B cells; 697 B-cell NF-kB luciferase reporter, 16 h; inhibition, % at 4 µM; hit rate 0.33% among 330,000; AID 435022; in the data active = inhibition above about 35%
Beta cell apopt = beta cell apoptosis inhibition | INS-1E cytokine-induced death, ATP luminescence, 48 h; percent of positive-control rescue, neutral wells zero | hit rate 0.8% among 300,000 | protection from apoptosis, % (concentration not given with the values);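 active = Every replicate reaches about 75%, or at least half do and their mean reaches it too, limit read from the data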;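 note: higher means more ATP so stronger rescue from cytokine killing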
CSC inhib = blocks cancer stem cells; cancer stem cell-like cells viability, luminescence; hit rate 1.1% among 300,000; inhibition, % at 7.5 µM; in the data active = inhibition above about 75%; tested in HMLE shEcad cells
Gli-Sufu block = antagonists of Gli-Sufu signaling. Sufu-KO-LIGHT fibroblasts, Gli luciferase reporter luminescence. hit rate 0.74% among 340,000. inhibition, % at 5 µM;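 active = inhibition above about 55%, limit read from the data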
Jurkat NFkB inh = inhibitors of the PMA/ionomycin-induced NF-kB reporter in Jurkat cells. inhibition, % at 4 µM. PMA/ionomycin-induced NF-kB luciferase reporter, luminescence. hit rate 0.53% among 330,000; in the data active = inhibition above about 50%
Mdm2-MdmX inh = disrupts the human Mdm2-MdmX interaction. hit rate 3% among 330,000. O15151+Q00987. inhibition, % at 8 µM. SaOS-2 split-luciferase Mdm2/MdmX complementation, luminescence;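 active = inhibition of at least 50% at 8 µM in the primary screen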
Target sequence (O15151 whole entry, looked up): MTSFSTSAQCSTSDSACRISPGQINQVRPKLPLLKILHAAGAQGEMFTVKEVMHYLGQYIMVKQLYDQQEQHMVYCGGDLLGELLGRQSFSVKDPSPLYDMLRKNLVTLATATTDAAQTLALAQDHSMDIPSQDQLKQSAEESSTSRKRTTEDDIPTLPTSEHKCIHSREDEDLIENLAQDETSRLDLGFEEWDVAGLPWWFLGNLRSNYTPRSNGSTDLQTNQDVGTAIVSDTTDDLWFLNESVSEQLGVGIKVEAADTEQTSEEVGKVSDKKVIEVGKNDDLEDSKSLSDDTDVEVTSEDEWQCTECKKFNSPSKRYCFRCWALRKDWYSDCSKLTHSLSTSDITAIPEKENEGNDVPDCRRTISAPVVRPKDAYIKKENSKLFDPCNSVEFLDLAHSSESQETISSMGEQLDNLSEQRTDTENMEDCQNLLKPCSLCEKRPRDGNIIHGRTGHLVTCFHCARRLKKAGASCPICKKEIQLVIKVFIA
Target sequence (Q00987 whole entry, looked up): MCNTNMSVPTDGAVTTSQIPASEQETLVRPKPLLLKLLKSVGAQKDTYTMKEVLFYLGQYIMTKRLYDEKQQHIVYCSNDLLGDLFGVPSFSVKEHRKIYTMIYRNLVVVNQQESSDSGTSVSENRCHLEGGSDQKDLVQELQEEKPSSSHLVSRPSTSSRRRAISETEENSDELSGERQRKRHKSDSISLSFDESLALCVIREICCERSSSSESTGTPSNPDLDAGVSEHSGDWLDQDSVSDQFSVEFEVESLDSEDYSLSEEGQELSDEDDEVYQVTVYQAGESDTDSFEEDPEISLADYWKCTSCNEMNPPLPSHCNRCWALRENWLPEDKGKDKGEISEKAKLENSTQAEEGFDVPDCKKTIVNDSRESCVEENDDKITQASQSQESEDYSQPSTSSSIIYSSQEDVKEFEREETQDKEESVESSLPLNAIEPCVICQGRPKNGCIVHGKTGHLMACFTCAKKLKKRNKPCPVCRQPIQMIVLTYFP
Jurkat NFkB conf = inhibitors of the PMA/ionomycin-induced NF-kB reporter in Jurkat cells, retest | shares compounds with Jurkat NFkB inh | Jurkat NF-kB luciferase, 16 h | inhibition, % at 4 µM | hit rate 27% among 2,700;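 active = inhibition reaching about 45% at 4 µM in either replicate, limit read from the data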
697 NFkB conf = inhibitors of the PMA/ionomycin-induced NF-kB reporter in 697 B cells, retest. shares compounds with 697 NFkB inh. 697 B-cell NF-kB luciferase, 16 h. inhibition, % at 4 µM. hit rate 35% among 2,000; in the data active = inhibition mostly above about 28%, no sharp cut-off; inactive = mostly below about 22%
Mdm2 MdmX conf = human Mdm2/MdmX binding inhibition, confirmed | hit rate 55% among 10,000 | luminescent assay | shares compounds with Mdm2-MdmX inh | inhibition, % at 8 µM; in the data active = inhibition above about 40%
FLuc counter = counter-screen for Mdm2/MdmX inhibitors: full-length luciferase | shares compounds with Mdm2-MdmX inh | SaOS-2 full-length luciferase counterscreen, luminescence | hit rate 77% among 6,200 | inhibition, % at 8 µM;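 active = mean inhibition at 8 µM reaching about 37%, which flags the compound as non-specific, limit read from the data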;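 note: p53-null SaOS-2 cells with luciferase driven by a doxycycline-inducible promoter; compound on cells about two nights before reading with doxycycline added after day one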
Of the large screens only hits and unclear results are named; the others gave an inactive call (follow-up assays come after a bar, where shown).

COc1ccc(OC)c(-c2nnc3n2N=C(c2ccc(OC)c(OC4CCCC4)c2)CS3)c1	Jurkat NFkB inh 78.8, Mdm2-MdmX inh 84.2 | Jurkat NFkB conf 62.8 | Mdm2 MdmX conf 74.7 | FLuc counter 66.4
C(=N\Nc1nc2ccccc2s1)/c1ccc2c(c1)OCO2	none (no result: CSC inhib) | Jurkat NFkB conf inactive | 697 NFkB conf inactive
NC(=O)c1nsc(C(=O)N(CC(=O)NCc2ccccc2)c2ccc(F)cc2)c1N	none
CCOC(=O)c1c(-c2ccc(F)cc2)csc1NC(=O)CCN1CCOCC1	none
Cc1ccc(Nc2nc(-c3c(C)nc4ccccn34)cs2)cc1	Gli-Sufu block 62, Jurkat NFkB inh 83, Mdm2-MdmX inh 89 (no result: Beta cell apopt, CSC inhib) | Jurkat NFkB conf 62 | 697 NFkB conf inactive | Mdm2 MdmX conf 73 | FLuc counter 81
Clc1ccccc1Nc1nc(-c2cccnc2)cs1	none | Jurkat NFkB conf inactive | 697 NFkB conf inactive
COc1ccc2cc3cc(C(=O)N(C)C4CCCCC4)oc3nc2c1	none
CC1(C)Cc2c(ccc3ccccc23)C(c2cc3ccccc3oc2=O)=N1	none
COC(=O)c1cccc(NC(=O)NC(=O)c2ccc(Cl)cc2)c1	Jurkat NFkB inh 85.9, Mdm2-MdmX inh 68.9 | Jurkat NFkB conf inactive | Mdm2 MdmX conf 42.8 | FLuc counter 73.0
C=C1C(O)[C@@H]2O[C@]3(CC[C@H](/C=C/C(C)[C@@H]4CC(C)=CC5(O[C@H](C[C@@](C)(O)CO)CCC5O)O4)O3)CC[C@H]2O[C@@H]1C(O)CC(C)[C@H]1OC2(CCCCO2)CCC1C (some centres undefined)	Beta cell apopt 76, Gli-Sufu block 63, Jurkat NFkB inh 92, Mdm2-MdmX inh 88 (no result: CSC inhib) | Jurkat NFkB conf 78 | 697 NFkB conf inactive | Mdm2 MdmX conf 90 | FLuc counter inactive
NC1=NC[C@H](Cc2ccc(O)cc2)N1CCCCC1CCCCC1	697 NFkB inh 40.6, Beta cell apopt 101.8, Gli-Sufu block 59.4, Jurkat NFkB inh 79.0, Mdm2-MdmX inh 50.5 | Jurkat NFkB conf 49.8 | 697 NFkB conf 40.4 | Mdm2 MdmX conf inactive
COc1cc(OC)c(C2=NOC(C(=O)NCc3cccs3)C2)cc1Cl (centres undefined)	Jurkat NFkB inh 54, Mdm2-MdmX inh 54 | Jurkat NFkB conf inactive | Mdm2 MdmX conf 51 | FLuc counter 59
CCc1ccc(NC(=O)c2noc3c2CCCCC3)cc1	none | Jurkat NFkB conf inactive
O=C(/C=C/c1ccccc1)Nc1cccc(C(=O)O)c1	697 NFkB inh 82, Jurkat NFkB inh 82, Mdm2-MdmX inh 68 | Jurkat NFkB conf 76 | 697 NFkB conf 79 | Mdm2 MdmX conf 64 | FLuc counter inactive
COc1ccc2nc(NC(=O)c3ccccc3F)sc2c1	none | Jurkat NFkB conf inactive | 697 NFkB conf inactive
C=CCN(C(=O)C1CC(=O)N(C2CCCC2)C1)c1nc(-c2ccc(S(C)(=O)=O)cc2)cs1 (centres undefined)	none (no result: CSC inhib)
COc1ccc(C(=O)Nc2ccc(NC(=O)c3cccs3)cc2)cc1Cl	none
CCCN(c1ccccc1C(=O)O)S(=O)(=O)c1ccc2c(c1)n(C)c(=O)n2C	none
COc1ccc(NC(=O)/C(Cl)=C(/Cl)S(=O)Cc2ccccc2Cl)cn1 (centres undefined)	Gli-Sufu block 72.1, Jurkat NFkB inh 99.6, Mdm2-MdmX inh 98.3 (no result: Beta cell apopt, CSC inhib) | Jurkat NFkB conf 98.1 | 697 NFkB conf inactive | Mdm2 MdmX conf 100.2 | FLuc counter inactive
CCc1sc(C(=O)N2CCc3ccccc32)cc1C	none | Jurkat NFkB conf inactive
O=C1CCC[C@@H]2Cc3nc4cc5c(cc4cc3[C@@H]3CCN1[C@H]23)OCO5	none (no result: 697 NFkB inh, Beta cell apopt, CSC inhib, Jurkat NFkB inh, Mdm2-MdmX inh)
O=C(NCCc1ccccc1F)c1ccc2c(c1)OCCO2	697 NFkB inh 55, Gli-Sufu block 69, Jurkat NFkB inh 76, Mdm2-MdmX inh 89 | Jurkat NFkB conf 82 | 697 NFkB conf 39 | Mdm2 MdmX conf 92 | FLuc counter 49
Cn1c(=S)c2[nH]c(SCC3CCCO3)nc2n(C)c1=O (centres undefined)	none (no result: 697 NFkB inh, Beta cell apopt, CSC inhib, Jurkat NFkB inh, Mdm2-MdmX inh)
COc1ccc(NC(=O)C(=O)NCCC2CCCCN2S(=O)(=O)c2cccs2)cc1 (centres undefined)	Jurkat NFkB inh 60.8, Mdm2-MdmX inh 52.5 (no result: Beta cell apopt) | Jurkat NFkB conf inactive | Mdm2 MdmX conf 73.3 | FLuc counter 74.8
O=C(CCl)N=c1sccn1Cc1ccccc1Cl	697 NFkB inh 104.4, Jurkat NFkB inh 91.4, Mdm2-MdmX inh 99.4 | Jurkat NFkB conf 71.4 | 697 NFkB conf 94.0 | Mdm2 MdmX conf 99.0 | FLuc counter 51.3
CCOc1ccc(S(=O)(=O)NCc2ccccn2)cc1NC(=O)c1ccccc1F	Jurkat NFkB inh 53.7, Mdm2-MdmX inh 56.6 | Jurkat NFkB conf inactive | Mdm2 MdmX conf 53.1 | FLuc counter 72.0
COc1ccc(OCc2cc(C(=O)NC3Cc4ccccc4C3)no2)c(Cl)c1	Jurkat NFkB inh 54.8, Mdm2-MdmX inh 51.7 | Jurkat NFkB conf inactive | Mdm2 MdmX conf 70.5 | FLuc counter 71.7
CCOC(=O)/C=c1/s/c(=C/c2ccc3cc(OC)ccc3c2)c(=O)n1CC(=O)NCc1ccc2c(c1)OCO2	none (no result: 697 NFkB inh, Beta cell apopt, CSC inhib, Jurkat NFkB inh, Mdm2-MdmX inh)
Cc1cc(=O)oc2cc(OCCc3ccccc3)ccc12	none | 697 NFkB conf inactive
O=C(NNC(=O)C12CC3CC(CC(C3)C1)C2)c1ccccn1	Beta cell apopt 91.0, Jurkat NFkB inh 72.1, Mdm2-MdmX inh 54.1 | Jurkat NFkB conf inactive | Mdm2 MdmX conf 54.5 | FLuc counter 50.8
Cc1ccc(CCC(=O)Nc2ncc(Cc3cccc(Cl)c3Cl)s2)o1	Jurkat NFkB inh 71.7, Mdm2-MdmX inh 68.9 (no result: Beta cell apopt, CSC inhib) | Jurkat NFkB conf inactive | Mdm2 MdmX conf 66.5 | FLuc counter 76.5
CCN1C/C(=C/c2ccc(OC)c(O)c2)C(=O)/C(=C/c2ccc(OC)c(O)c2)C1	Beta cell apopt 97, CSC inhib 102, Jurkat NFkB inh 89, Mdm2-MdmX inh 100 | Jurkat NFkB conf 44 | Mdm2 MdmX conf 100 | FLuc counter 41
CC(C)(C)c1ccc(-n2nc(C(N)=O)c(O)cc2=O)cc1	none (no result: Beta cell apopt)
CC1Cc2cccc3ccc(=O)n(c23)C1 (centres undefined)	none (no result: 697 NFkB inh, Beta cell apopt, CSC inhib, Jurkat NFkB inh, Mdm2-MdmX inh)
Cc1cccc(NC(=O)Nc2cccc(C#N)c2)n1	none
COc1ccc(OC)c2c1C(=O)C(Cl)=C(Cl)C2=O	Beta cell apopt 114, CSC inhib 96, Jurkat NFkB inh 60, Mdm2-MdmX inh 96 | Jurkat NFkB conf 68 | Mdm2 MdmX conf 100 | FLuc counter inactive
COCCNC(=O)C(=O)Nc1ccc2c(c1)N(S(=O)(=O)c1cccs1)CCC2	Jurkat NFkB inh 60.1, Mdm2-MdmX inh 55.6 (no result: CSC inhib) | Jurkat NFkB conf inactive | Mdm2 MdmX conf 72.2 | FLuc counter 63.9
CN(C)c1ccc(CNC(=O)CCNS(=O)(=O)c2cc(Br)cnc2N)cc1	none
